# Measured values published in PubChem BioAssay AID434955 (Southern Research Specialized Biocontainment Screening …, 2010).
# Screen size: about 330,000 compounds; about 880 (0.27%) were called active. Roughly 1% stayed inconclusive and do not appear here. How the calls were made is not given here. Only a sample is shown.
# Assay: beta-lactam sensitization of Mtb H37Rv, H37Rv (AID 434955);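 further: growth measured after seven days incubation then overnight dye step; 0% = bacteria only wells and 100% = bacteria with antibiotic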
# Settings: M. tuberculosis H37Rv growth with meropenem, percent inhibition, at 25 µM
# [1] = measured here: primary screen without meropenem
SMILES,inhibition (stronger effect = higher value),inhibition [1]
COCCNC(=O)C(c1ccc(O)cc1)N(C(=O)CCC(=O)Nc1nccs1)c1ccc(C)cc1 (stereo not drawn),-3.29% (inactive),-1.6%
O=C(Cn1cnc2c(cnn2-c2ccc(F)cc2)c1=O)NCCc1ccccc1,8.42% (inactive),5.1%
CCOC(=O)C1CCN(C(=O)Cc2c(C(=O)O)[nH]c3ccccc23)CC1,11.4% (inactive),8.1%
COCc1cc(C)nc2sc3c(=O)n(-c4cccc5ccccc45)nnc3c12,41.4% (inactive),-9.11%
CN(c1ccccc1)S(=O)(=O)c1cccc(C(=O)NNC(=O)c2ccncc2)c1,-14.5% (inactive),10.4%
COc1ccccc1C(=O)N/C(=C/c1ccco1)C(=O)Nc1ccc(C(=O)O)cc1,5.03% (inactive),3.35%
CCOC(=O)C(=O)C1C(=O)Nc2ccccc21 (stereo not drawn),5.13% (inactive),3%
COc1cc(NS(=O)(=O)c2ccc(NC(=O)c3ccc(S(=O)(=O)N4CCCCC4)cc3)cc2)ncn1,-5.84% (inactive),-4.25%
Cc1ccc(C(=O)N2CCC(n3nccc3NC(=O)Nc3cccc(F)c3)CC2)cn1,-9.41% (inactive),-4.97%
COc1ccccc1N(C(=O)Cn1nnc2ccccc21)C(C(=O)NCc1ccco1)c1ccc(C)o1 (stereo not drawn),-4.29% (inactive),-5.41%
CCN(Cc1nc2ccccc2c(=O)[nH]1)Cc1cc(=O)oc2cc(C)c(C)cc12,1.77% (inactive),-4.21%
COc1cccc(N2CC(NC(=O)c3ccc4ccccc4c3)CC2=O)c1 (stereo not drawn),-3.62% (inactive),10.2%
O=C(CC1OC(=O)c2ccccc21)NC1CCCCC1 (stereo not drawn),2.15% (inactive),2.66%
COc1ccccc1CCCNC(=O)C1CCC(=O)N(CCN2CCOCC2)C1 (stereo not drawn),1.01% (inactive),-9.27%
Cc1cc(C)c2nc3nc(C)cc(C)c3c(N)c2c1,6.08% (inactive),4.53%
CCC(C)N(C(=O)COC(=O)c1nc(Cl)ccc1Cl)C1CCS(=O)(=O)C1 (stereo not drawn),-10.3% (inactive),-10.3%
CCn1c(CNC(=O)c2ccco2)nnc1SCC(=O)Nc1cccc(F)c1,-8.4% (inactive),-1.57%
O=c1cc(CN2CCN(c3cccc(Cl)c3)CC2)c2cc3c(cc2o1)CCCC3,-11.5% (inactive),1.9%
COc1ccc(-c2ccc(OC(=O)NC3CCS(=O)(=O)C3)cc2)cc1 (stereo not drawn),87.1% (inactive),66.5%
COCCOC(=O)C1=C(C)NC(=O)NC1c1cc2c(cc1Br)OCO2 (stereo not drawn),-3.19% (inactive),0.53%

SMILES,inhibition (stronger effect = higher value),inhibition [1]
Cc1ccc(C(=O)N2CCN(S(=O)(=O)N3CCOCC3)CC2)cc1,-7.62% (inactive),-3.45%
CC(C)Cc1ccc(S(=O)(=O)N2CCN(C(=O)c3ccco3)CC2)cc1,1.6% (inactive),-4.13%
C/C(=N/O)c1ccc(N2C(=O)C3C4C=CC(C3C2=O)C2C3C(=O)N(c5ccc(/C(C)=N/O)cc5)C(=O)C3C42)cc1 (stereo not drawn),-4.77% (inactive),-7.58%
Cc1ccc(S(=O)(=O)N(CC(O)CN2C(=O)NC(C)(C)C2=O)c2cccc([N+](=O)[O-])c2)cc1 (stereo not drawn),16.4% (inactive),4.68%
CC/S(CC1CC1(Cl)Cl)=N\S(=O)(=O)c1ccc(C)cc1 (stereo not drawn),-10.6% (inactive),-11.9%
CCOc1cc(NC(=O)CCl)c(OCC)cc1NC(C)=O,90.5% (inactive),98.2%
CC(C)CCOc1ccc(C(=O)C[N+]2(C)CCOCC2)cc1,-6.59% (inactive),4.15%
COC(=O)C(C)N=Cc1ccccc1 (stereo not drawn),-4.31% (inactive),0.46%
O=C(C1CC(=O)N(C2CCCCC2)C1)N1CCN(c2ccccc2)CC1 (stereo not drawn),0.44% (inactive),1.29%
O=[N+]([O-])c1c(NCCO)cc(Sc2nc3ccccc3s2)c2nonc12,95.6% (inactive),96%
O=C(NCc1ccc2c(c1)OCO2)c1cc([N+](=O)[O-])ccc1N1CCOCC1,-1.78% (inactive),-2.18%
COc1ccc(NC(=O)COc2ccc(C(=O)c3ccc(F)cc3)cc2)cc1S(N)(=O)=O,7.84% (inactive),10.7%
N#Cc1ccc(COC(=O)Cn2nnc(-c3ccccc3)n2)cc1,2.69% (inactive),0.73%
O=C(COC(=O)Cc1ccccc1F)NNC(=O)c1ccc(Cl)cc1,-6.06% (inactive),20.8%
CC(=O)Nc1ccc(NC(=O)CSc2nnnn2-c2ccccc2F)cc1,-2.11% (inactive),-2.67%
CC(C)c1nc(CNC(=O)CC2C(=O)NCCN2Cc2ccoc2)cs1 (stereo not drawn),-7.57% (inactive),-8.36%
O=C(CC1SC(=Nc2ccccc2F)N(CCN2CCOCC2)C1=O)Nc1ccc(F)cc1F (stereo not drawn),3.51% (inactive),2.75%
CCc1ccc(-c2cc3c(=O)n(CC(=O)NCCCN4CCN(Cc5ccccc5)CC4)nc(C)n3n2)cc1,99.7% (inactive),99.5%
CO/N=C(/CS(=O)(=O)c1ccc(Br)cc1)c1ccc(OC)cc1,-4.01% (inactive),-5.94%
